# Reference: PubChem BioAssay (EPA / NIEHS)
# Calls of active or inactive are those of the source. Rule for the calls: active = hit-call score of the fitted dose curve at least 0.9, where 1 is the maximum; inconclusive = response in the unintended direction; inactive = score below 0.9.
# Test: CPHEA_Stoker_NIS_Cytotoxicity: Cytotoxicity Assessment for CPHEA's Radioactive Iodide Uptake (RAIU) Assay for Sodium/Iodide Symporter (NIS) Inhibition, Stoker and Laws Labs (AID 2283897);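 for AC50: active means loss of ATP signal versus DMSO meaning cytotoxicity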
# Protocol: CPHEA_Stoker_NIS is a cell-based, single-readout assay that uses hNIS-HEK293T-EPA, a novel human kidney cell line expressing human NIS, with measurements taken at 2 hours after chemical dosing in a 96-well plate. This radioactive iodide uptake (RAIU) assay is used to identify inhibitors of NIS-mediated iodide uptake. A parallel cytoxicity assay (Cell Titer Glo, Promega) was also run in the same cell line.CPHEA_Stoker_NIS_Cytotoxicity is one of 2 assay components measured from the CPHEA_Stoker_NIS assay. It is designed to make measurements of atp content, a form of viability reporter, as detected with bioluminescence signals by Luciferase-coupled ATP quantitation technology.Data from the assay component CPHEA_Stoker_NIS_Cytotoxicity was analyzed at the endpoint, CPHEA_Stoker_NIS_Cytotoxicity, in the positive analysis fitting direction relative to DMSO as the negative control and baseline of activity. Using a type of viability reporter, measures of ATP content for loss-of-signal activity can be used to understand the viability. To generalize the intended target to other relatable targets, this assay endpoint is annotated to the cell cycle intended target family, where the subfamily is cytotoxicity.
# hNIS-HEK293T-EPA cells were seeded with a MultiFlo FX dispenser (BioTek, Winooski, VT) into ScintiPlate-96 microplates (Perkin Elmer, Waltham, MA) at a density of 4.0x10^4 cells per well in 200uL growth media and incubated for 40 hours before experimentation. On day of the assay, carrier-free 125I (Perkin-Elmer, Waltham, MA; specific activity: 17.4Ci/mg) was diluted with Hanks' balanced salt solution (Sigma, St. Louis, MO) supplemented with 10mM HEPES (uptake buffer; pH 7.4) at 5uCi/mL (288pg 125I/mL uptake buffer; 2.30nM). The assay was initiated by washing cells twice with 200uL uptake buffer using a 96-well Tecan HydroSpeed plate washer (Tecan, Mannedorf, Switzerland). Uptake buffer (59.7uL) was then added back to each well. Chemical samples (350nL at 200X) were administered using the HDR tool as previously described to achieve a 1X chemical/0.5% final DMSO concentration with subsequent addition of 10uL of 125I dilution (final [125I]: 329pM; 2.88pg/well) for a final reaction volume of 70uL/well. Cells were incubated at room temperature for 2 hours and then washed twice with 200uL ice cold uptake buffer. All uptake buffer was aspirated from wells, plates were sealed, and read on a MicroBeta2 plate reader (Perkin Elmer, Waltham, MA) using a detection protocol to measure CPM corresponding to intracellular 125I concentration. Each chemical concentration (0.001, 0.01, 0.1, 1.0, 10, and 100uM) was assayed in triplicate with three independent biological replicate plates (3 sequential cell passages). Additionally, a concentration response of NaClO4 (0.001, 0.01, 0.1, 1.0, 10, and 100uM) served as a positive control inhibition curve on each RAIU assay plate. DMSO control wells were assayed on each plate as a measure of maximum iodide uptake for normalization and determination of intra- and inter-assay variation. (Toxicol In Vitro, 2017, 40:66-78).
Compound,outcome,AC50
CC[C@H](C)[C@@H](C(=O)O)n1sc2ccccc2c1=O,inactive,–
Cc1cc(CCN2CCN(c3nsc4ccccc34)CC2)cc2c1NC(=O)CC2(C)C,–,9.92 µM (active)
O=C1OC2(c3ccccc31)c1cc(Br)c(O)c(Br)c1Oc1c2cc(Br)c(O)c1Br,inactive,–
O=C(O)Cc1cc(I)c(Oc2cc(I)c(O)c(I)c2)c(I)c1,inactive,–
CN1CCN(c2ccccc2/C=C2\SCCN(c3ccc(Cl)c(Cl)c3)C2=O)CC1,inactive,–
CC[C@H](c1ccc(O)cc1)[C@@H](CC)c1ccc(O)cc1,–,9.92 µM (active)
CCCCCCCCCCCCCC[N+](C)(C)C,inactive,–
Oc1cc2ccccc2c2ccccc12,inactive,–
O=C(OCCOCCOC(=O)c1ccccc1)c1ccccc1,inactive,–
ClC1=C(Cl)C(Cl)(Cl)C(Cl)=C1Cl,inactive,–
Cc1oc(-c2ccccc2)nc1CCOc1ccc(C[C@H](Nc2ccccc2C(=O)c2ccccc2)C(=O)O)cc1,–,9.21 µM (active)
CC#C[C@]1(O)CC[C@H]2[C@@H]3CCC4=CC(=O)CCC4=C3[C@@H](c3ccc(N(C)C)cc3)C[C@@]21C,inactive,–
c1ccc2c(c1)Cc1ccccc1-2,inactive,–
CCCCCCCCCCCCN1CCCC1=O,inactive,–
CC(=O)NC1(c2cccc(F)c2)CCN(CC[C@@]2(c3ccc(Cl)c(Cl)c3)CN(c3ccccc3)C(=O)CO2)CC1,inactive,–
c1ccc2c(c1)ccc1ccccc12,inactive,–
c1ccc2cc3c(ccc4ccccc43)cc2c1,inactive,–
O=C(O)c1ccccc1C(c1ccc(O)cc1)c1ccc(O)cc1,inactive,–
CC(C)(C)c1cccc(C(C)(C)C)c1O,inactive,–
NC(=O)N1C(=O)C(C(=O)c2cc(Cl)cs2)c2cc(F)c(Cl)cc21 (stereo not given),inactive,–
CC(C)(C)c1ccc(O)c(C(C)(C)C)c1,–,9.92 µM (active)
CC1=C(/C=C/C(C)=C/C=C/C(C)=C/C(=O)O)C(C)(C)CCC1,inactive,–
CCC(=C(c1ccc(O)cc1)c1ccc(OCCN(C)C)cc1)c1ccccc1,inactive,–
CCc1ccc(CCOc2ccc(CC3SC(=O)NC3=O)cc2)nc1 (stereo not given),inactive,–
CCCCCCCCCCCCc1ccccc1S(=O)(=O)O,inactive,–
